Assay results from PubChem BioAssay AID1159554 (Broad Institute, 2015).
The whole screen tested about 94,000 compounds, of which about 2,100 (2.2%) were called active. What follows is part of a selection rich in actives, with near analogues and random picks from the rest. Values without a mark were called inactive. No stated cut-off is given here; in the data, active means activity change below about -80%; inconclusive means no clear call, values can overlap the other calls; inactive means above that.

Experiment: P. falciparum Dd2 growth inhibitors, primary screen, SYBR Green fluorescence, single dose replicates (AID 1159554)
Details: 72 h, at 10 µM, stronger effect = lower value

| Structure (SMILES) | activity change |
| --- | --- |
| C/C=C/c1ccccc1[C@H]1[C@@H](C#N)N(c2nc(CC)cs2)[C@@H]1CO | -82.9% (active) |
| Cc1ccccc1S(=O)(=O)N1CC(=O)N2[C@H](CO)[C@@H](c3ccc(C#Cc4ccccc4)cc3)[C@H]2C1 | -22.9% |
| CCCNC(=O)N1C[C@H](C)[C@@H](OC)CN(C)C(=O)c2ccc(NC(=O)CC)cc2OC[C@@H]1C | 52.7% |
| COc1ccccc1S(=O)(=O)N1C[C@@H](O)COC[C@H]2O[C@H](CC(=O)O)CC[C@@H]21 | -3.23% |
| O=C(C[C@H]1C[C@@H]2c3cc(NC(=O)C4CCC4)ccc3O[C@@H]2[C@H](CO)O1)NC1CCCCC1 | 12% |
| COc1ccc2c3c([nH]c2c1)[C@@H](CO)N(C(C)=O)CC31CN(C(=O)Nc2ccc(F)cc2)C1 | -0.229% |
| C[C@H]1CN([C@@H](C)CO)S(=O)(=O)c2ccc(C#Cc3cccnc3)cc2O[C@H]1CN(C)C(=O)CN(C)C | -40.6% |
| C[C@@H]1CN([C@@H](C)CO)S(=O)(=O)c2ccc(/C=C/c3ccccc3)cc2O[C@H]1CN(C)C(=O)C1CC1 | -88.7% (active) |
| CNC[C@@H]1OCCCC[C@H](C)Oc2ccc(NC(=O)Nc3ccccc3)cc2C(=O)N([C@H](C)CO)C[C@H]1C | 31% |
| Cc1ccc(S(=O)(=O)Nc2ccc3c(c2)C(=O)N([C@@H](C)CO)C[C@@H](C)[C@H](CN(C)Cc2ccc(Cl)c(Cl)c2)OCCCC[C@@H](C)O3)cc1 | -43.2% |
| O=C(C1CCCC1)N1[C@H](CO)[C@@H](c2ccccc2)C12CN(CCC(F)(F)F)C2 | -46.4% |
| Cc1ccc(S(=O)(=O)Nc2ccc3c(c2)CC(=O)N([C@@H](C)CO)C[C@H](C)[C@H](CN(C)Cc2ccccc2)O3)cc1 | -4.27% |
| C[C@@H]1CN([C@H](C)CO)C(=O)c2cc(NC(=O)Nc3ccc(F)cc3)ccc2O[C@@H](C)CCCCO[C@@H]1CN(C)CC1CCCCC1 | -82.5% (active) |
| CCC(=O)N(C)C[C@H]1Oc2cc(/C=C/c3ccccc3)ccc2S(=O)(=O)N([C@H](C)CO)C[C@H]1C | -20.8% |
| C[C@H](CO)N1C[C@H](C)[C@@H](CN(C)C(=O)Cc2ccccn2)Oc2cc(-c3cccc(C(=O)N(C)C)c3)ccc2S1(=O)=O | -3.07% |
| CN1C(=O)c2cc(NC(=O)C3CCCC3)ccc2OC[C@H]2O[C@@H](CC(=O)NCCc3ccncc3)CC[C@H]21 | 22.6% |
| O=S(=O)(NC[C@H]1[C@@H](c2ccccc2)[C@@H](CO)N1CC1CC1)c1ccccc1 | 10.7% |
| COc1ccc2c3c([nH]c2c1)[C@@H](CO)N(Cc1cc(F)ccc1F)CC31CCN(C(=O)C2CCC2)CC1 | -88% (active) |
| CNC[C@@H]1Oc2cc(C#Cc3ccc(F)cc3)ccc2S(=O)(=O)N([C@@H](C)CO)C[C@H]1C | -62.7% |
| CO[C@H]1CN(C)C(=O)c2cc(NC(=O)c3nc4ccccc4s3)ccc2OC[C@H](C)N(Cc2cccnc2)C[C@@H]1C | -15.4% |
| C[C@H]1CN([C@@H](C)CO)C(=O)c2cccc(NC(=O)c3cnccn3)c2O[C@@H]1CN(C)Cc1ccc(Oc2ccccc2)cc1 | -3.4% |
| C[C@@H]1CN([C@H](C)CO)C(=O)c2cc(Br)cnc2O[C@@H]1CN(C)Cc1cncnc1 | 25.3% |

| Structure (SMILES) | activity change |
| --- | --- |
| Cc1noc(C)c1S(=O)(=O)Nc1ccc2c(c1)C(=O)N([C@@H](C)CO)C[C@H](C)[C@@H](CN(C)C(=O)Nc1cccc3ccccc13)OCCCC[C@H](C)O2 | -88.5% (active) |
| C[C@@H]1CCCCO[C@@H](CN(C)C(=O)Nc2cccc3ccccc23)[C@H](C)CN([C@H](C)CO)C(=O)c2cc(NC(=O)NC3CCCCC3)ccc2O1 | -62.1% |
| C[C@@H]1CN([C@H](C)CO)C(=O)Cc2cc(NC(=O)Nc3ccccc3)ccc2O[C@@H]1CN(C)Cc1ccc(C(F)(F)F)cc1 | 2.2% |
| C[C@@H](NC(=O)C[C@H]1CC[C@H]2[C@@H](COC[C@@H](O)CN2C(=O)Nc2ccccc2)O1)c1ccccc1 | 8.13% |
| CN1CCN(C(=O)C[C@H]2C[C@@H]3c4cc(NS(=O)(=O)c5ccc(F)cc5)ccc4O[C@@H]3[C@@H](CO)O2)CC1 | -2.3% |
| C[C@@H]1CN([C@H](C)CO)C(=O)Cc2cc(NC(=O)Nc3ccc4c(c3)OCO4)ccc2O[C@H]1CN(C)Cc1ccc(C(=O)O)cc1 | 21.4% |
| O=C(C[C@H]1CC[C@H]2NC[C@@H](O)COC[C@@H]2O1)NCCN1CCCC1 | 9.89% |
| CC(=O)N(C)C[C@H]1Oc2cc(C#Cc3ccccc3F)ccc2S(=O)(=O)N([C@@H](C)CO)C[C@H]1C | -22.1% |
| COCCNC(=O)[C@H]1[C@H](CO)[C@H]2Cn3c(ccc(-c4ccccc4F)c3=O)[C@H]2N1C(=O)C1CCC1 | -8.98% |
| CCC(=O)N1C[C@H]2[C@@H](c3ccccc31)[C@H](CO)N2Cc1ccccc1F | 0.398% |
| CCC(=O)Nc1ccc2c(c1)OC[C@H](C)N(C(=O)Cc1cccnc1)C[C@@H](C)[C@@H](OC)CN(C)C2=O | 8.05% |
| CCCNC(=O)N(C)C[C@H]1Oc2cc(-c3ccncc3)ccc2S(=O)(=O)N([C@H](C)CO)C[C@H]1C | 70.9% |
| Cc1ccc(S(=O)(=O)Nc2ccc3c(c2)CC(=O)N([C@@H](C)CO)C[C@H](C)[C@H](CN(C)Cc2ccc(C(=O)Nc4ccccc4N)cc2)O3)cc1 | -86.6% (active) |
| CN1c2ccc(Br)cc2[C@@H]2[C@@H](CCN2C(=O)C2CCCCC2)[C@H]1CO | 11.1% |
| COc1ccc2c3c([nH]c2c1)[C@@H](CO)N(C(=O)c1ccc(F)cc1)CC31CCN(C(=O)Nc2ccc(F)cc2)CC1 | -75.4% |
| O=C(C1CCCCC1)N1[C@H](CO)[C@@H](c2ccccc2)C12CN(Cc1cccc(Cl)c1)C2 | -90.7% (active) |
| CCCN(C)C[C@@H]1OCCCC[C@H](C)Oc2ccc(NS(=O)(=O)c3ccc(C)cc3)cc2C(=O)N([C@H](C)CO)C[C@@H]1C | -87.8% (active) |
| CCCNC(=O)c1cc2c(c(-c3cccc(-c4ccc(F)cc4)c3)n1)[C@@H](CCO)N([S@](=O)C(C)(C)C)C2 | -18.8% |
| C[C@@H]1CCCCO[C@H](CN(C)CC2CCCCC2)[C@H](C)CN([C@H](C)CO)C(=O)c2cc(NC(=O)Nc3ccc(F)cc3)ccc2O1 | -79.8% |
| O=C(CC1CC1)N[C@@H]1C[C@@H]2O[C@H](CO)CC[C@@H]2O[C@@H]1CCc1ccc(C#Cc2ccccc2)cc1 | -36.1% |
| CC(C)NC(=O)Nc1ccc2c(c1)C(=O)N([C@@H](C)CO)C[C@@H](C)[C@H](CN(C)Cc1ccc(Cl)c(Cl)c1)OCCCC[C@H](C)O2 | -77.6% |
| CO[C@H]1CN(C)C(=O)c2ccc(NC(=O)C3CC3)cc2OC[C@H](C)N(C(=O)CN2CCOCC2)C[C@@H]1C | 26.1% |

| Structure (SMILES) | activity change |
| --- | --- |
| CC(C)NC(=O)N(C)C[C@@H]1OCCCC[C@@H](C)Oc2ccc(NC(=O)Cc3ccccc3)cc2C(=O)N([C@H](C)CO)C[C@H]1C | -13.3% |
| C[C@H](O)C#Cc1ccc2c(c1)O[C@@H](CN(C)C(=O)C1CC1)[C@H](C)CN([C@H](C)CO)S2(=O)=O | 2.01% |
| O=C(C[C@H]1CC[C@@H](NC(=O)CC2CC2)[C@@H](CO)O1)NCc1ccccc1 | 10.8% |
| C[C@@H]1CCCCO[C@H](CN(C)C(=O)Nc2ccc(C(F)(F)F)cc2)[C@@H](C)CN([C@@H](C)CO)C(=O)c2cc(NC(=O)Nc3cccc4ccccc34)ccc2O1 | -88.3% (active) |
| C[C@@H]1CN([C@@H](C)CO)C(=O)c2cccc(NC(=O)Nc3ccccc3)c2O[C@H]1CN(C)Cc1ccccc1 | -14.5% |
| C[C@@H]1CCCCO[C@@H](CN(C)Cc2ccc(C(F)(F)F)cc2)[C@@H](C)CN([C@H](C)CO)C(=O)c2cc(NC(=O)Nc3ccccc3)ccc2O1 | 74.5% |
| COCC(=O)Nc1ccc2c(c1)OC[C@H](C)N(C(=O)Cc1ccccn1)C[C@H](C)[C@@H](OC)CN(C)C2=O | 41.2% |
| CCCC#Cc1cnc2c(c1)C(=O)N([C@@H](C)CO)C[C@@H](C)[C@@H](CN(C)C(=O)c1ccccc1)O2 | -15.9% |
| Cc1ccc(S(=O)(=O)Nc2ccc3c(c2)C(=O)N([C@H](C)CO)C[C@H](C)[C@@H](CN(C)Cc2ccccc2)OCCCC[C@H](C)O3)cc1 | 30% |
| COc1ccc(C#Cc2ccc3c(c2)O[C@@H](CN(C)C(=O)Nc2cccc(OC)c2)[C@H](C)CN([C@H](C)CO)S3(=O)=O)cc1 | -89.8% (active) |
| Cc1cc(C(=O)Nc2cccc3c2O[C@@H](CN(C)Cc2ccncc2)[C@@H](C)CN([C@@H](C)CO)C3=O)n(C)n1 | 6.17% |
| Cc1ccc(S(=O)(=O)Nc2ccc3c(c2)C(=O)N([C@@H](C)CO)C[C@@H](C)[C@H](CN(C)C(=O)Nc2cccc4ccccc24)OCCCC[C@H](C)O3)cc1 | -81.5% (active) |
| COc1ccc2c3c([nH]c2c1)[C@@H](CO)N(Cc1cc(F)ccc1F)CC31CN(C(=O)C2CCC2)C1 | -89.2% (active) |
| C[C@@H]1CN([C@@H](C)CO)C(=O)c2cccc(NC(=O)c3cnccn3)c2O[C@H]1CN(C)Cc1ccc(-c2ccccc2)cc1 | -64.1% |
| CCCN(C)C[C@H]1OCCCC[C@@H](C)Oc2ccc(NC(=O)Nc3ccc(F)cc3)cc2C(=O)N([C@@H](C)CO)C[C@H]1C | -91.5% (active) |
| C[C@@H]1CN([C@@H](C)CO)C(=O)c2cc(NC(=O)Cc3ccccc3)ccc2O[C@@H](C)CCCCO[C@H]1CN(C)C(=O)Nc1cccc2ccccc12 | -86.1% (active) |
| COc1cccc(CNC(=O)[C@@H]2[C@@H](CO)[C@@H]3Cn4c(ccc(-c5cccnc5)c4=O)[C@@H]3N2C)c1 | 8.71% |
| C[C@H]1CN([C@@H](C)CO)C(=O)Cc2cc(NS(=O)(=O)c3ccccc3)ccc2O[C@H]1CN(C)Cc1ccc(C(=O)Nc2ccccc2N)cc1 | -77.2% |
| C[C@H](CO)N1C[C@H](C)[C@@H](CN(C)C(=O)Nc2ccccc2)Oc2c(NC(=O)CCCCCC(=O)Nc3ccccc3N)cccc2C1=O | -26.6% |
| C/C=C/c1ccc([C@@H]2[C@@H](CO)N(CC3CCCC3)C23CN(S(=O)(=O)CC)C3)cc1 | -78.3% |
| O=C(C[C@@H]1CC[C@H]2[C@@H](COC[C@@H](O)CN2CC2CC2)O1)NCc1ccc(Cl)cc1 | -0.915% |
| C[C@@H]1CN([C@@H](C)CO)C(=O)c2cc(NC(=O)Cc3ccccc3)ccc2O[C@@H](C)CCCCO[C@@H]1CN(C)C(=O)Nc1ccccc1 | -51.5% |
